100 compounds from PubChem BioAssay AID588436 (Broad Institute, 2011) can be followed below.

Hit rate of the full screen: of about 350,000 compounds, about 550 (0.16%) were called active. The sample as a whole holds a higher share of actives than the screen did. Values without a mark were called inactive. No stated cut-off is given here; in the data, active means activation mostly above about 9.7% (no sharp cut-off); inconclusive means no clear call, values can overlap the other calls; inactive means mostly below about 3.7%.

The assay is described as follows: induces V. cholerae light production without autoinducers, primary screen, BH1578 luxS cqsA deficient, single point (AID 588436). The settings on record: V. cholerae BH1578 lux reporter, luminescence, 6 h, at 18.7 µM; active compounds read high.
As to `Cc1nc(-c2ccccc2)cn2c1nc1ccccc12`, the activation result is “inactive”. Turning to `COc1ccc(Cl)cc1NC(=O)C1CC(=O)N(c2ccc(F)cc2)C1` (stereo not given), the activation is -0.72%. For the compound `N#Cc1c(C(F)(F)F)cc(-c2cccs2)nc1N1CCCCC1`, the activation is -0.871%. Take `O=C(c1cccs1)n1nc(NCc2ccccc2)nc1NCc1ccccc1`: the activation is -0.325%. Take `O=C(CN1CCCCC1)Nc1ccc(Br)cc1C(=O)c1ccccc1Cl`: the activation was -0.319%. On to `Cc1ccsc1-c1nc(CSCC(=O)NCCN2CCCC2)c(C)o1`, for which the activation was -0.308%. For `O=C(COC(=O)CNC(=O)C1CCCCC1)NCc1ccccc1` the value was “inactive”; for `O=C(c1ccc(F)cc1)N1CCC(C(=O)N2CCN(S(=O)(=O)c3ccccc3Br)CC2)CC1`, “inactive”.

As to `Oc1ccc(CNc2ccccc2O)cc1`, the activation was -0.266%.

For `O=C(CN1CCCCCC1)Nc1ccc(Br)cc1[N+](=O)[O-]`, the activation was 45.8% (active). Take `CC(CN1CCCCC1)c1ccccc1` (stereo not given): the activation entry was “inactive”.

Consider `Cc1sc2nc(COC(=O)C(NC(=O)c3ccc(Cl)cc3Cl)C(C)C)[nH]c(=O)c2c1C` (stereo not given), for which the activation is -0.176%. In the case of `CCOc1ccccc1NC(=O)CCc1nnc2ccc(NCc3ccco3)nn12`, the activation is -0.0905%. Take `CCNC(=S)Nc1ccc(OC(F)(F)F)cc1`: the activation was 20.7% (active).

In the case of `Cc1c(C#N)c2ncn(CC#N)c(=O)c2n1-c1ccccc1`, the activation is 25% (active).

`Cc1ccc(C(=O)N/N=C/c2sc(=O)n(Cc3cccc(C(=O)O)c3)c2Cl)cc1`: the activation is 0.645%.

As for `CS(=O)(=O)N1CCCC(C(=O)Nc2ccccc2C(F)(F)F)C1` (stereo not given), the activation was -3.85%. With `OC[C@@H]1CN(Cc2cccs2)C[C@H](n2cnc3c(Nc4ccccc4)ncnc32)O1`, the activation was -0.66%. Regarding `CN(CCc1ccccc1)c1ccc([N+](=O)[O-])cn1`, the activation result was “inactive”. With `CCC(=O)N1c2ccc(S(=O)(=O)NCc3ccco3)cc2CC1C` (stereo not given), the activation was -0.345%. Turning to `O=C(COc1coc(CN2CCN(c3ccccc3F)CC2)cc1=O)N1CCc2ccccc21`, the activation is -0.376%. Regarding `CCN(CC(=O)Nc1cc(Cl)ccc1C)C(=O)CSCc1ccccc1`, the activation was 1.13%. In the case of `CC(C)CC(=O)N1CCN(Cc2cccc(Cl)c2)CC1`, the activation result was “inactive”. For `O=[N+]([O-])c1ccc2nc(-c3ccccn3)[nH]c2c1`, the activation result is “inactive”.

Take `Cc1ncoc1C(=O)NCCC(c1ccccc1)c1ccccc1`: the activation entry is “inactive”. Next, `O=C(C1CC(=O)N(c2ccc(F)cc2)C1)N1CCN(c2ccccc2)CC1` (stereo not given): -0.28%; `CC1Cc2ccccc2N1S(=O)(=O)c1ccc(Cl)nc1` (stereo not given): “inactive”; `CC1CN(C(=O)CN2C(=O)NC(C)(c3ccccc3)C2=O)CC(C)O1` (stereo not given): “inactive”. For `O=S(=O)(NC1CCCCC1)c1ccc(F)c2ccccc12` the value was -0.148%; for `OCCN1CCN(CCO)C1=S`, -0.805%; for `COC(=O)CN1C(=O)C(C)(C)Oc2ccc(C(=O)Nc3cccc(OC)c3)cc21`, -0.813%. Next, `NC(=O)c1nsc(C(=O)N(CC(=O)NCc2ccc(F)cc2)Cc2ccco2)c1N`: 25% (active); `Cc1cc(C)c(S(=O)(=O)n2cc(C(C)C(N)C(=O)O)c3ccccc32)c(C)c1` (stereo not given): “inactive”; `Cc1cccc(C)c1NC(=O)COC(=O)c1ccccc1O`: -0.155%. On to `CCOC(=O)C1(CCOc2ccccc2)CCN(Cc2ccc(C#CCCO)cc2)CC1`, for which the activation result was “inactive”. For `COc1ccc(CNS(=O)(=O)c2ccc(NC(=O)N3CCCCC3)cc2)cc1` the value was “inactive”; for `COc1ccc(S(=O)(=O)N2CCSCC2)cc1`, “inactive”; for `Cc1ccc(-c2nc(CS(=O)(=O)CC(=O)NCc3ccc4c(c3)OCO4)c(C)o2)cc1`, -0.345%.

`O=C(CN1CCC(O)(c2cccc(C(F)(F)F)c2)CC1)NCCc1ccccc1`: the activation is 277% (active). For `COc1ccccc1-c1cnn2c(N3CCOCC3)cc(C)nc12` the value was -0.198%; for `COc1ccc(CC(=O)c2ccc(O)cc2O)cc1OC`, 1.54%. As to `CCOC(=O)C1(CCOC)CCN(Cc2ccc(C(=O)OC)cc2)CC1`, the activation was 0.0345%. Take `COc1ccc(NC(=O)CN(C)C(=O)CC2CCCCC2)cc1`: the activation was -0.68%. Take `Cn1ccc(=Nc2ccc(NC(=O)c3ccc(N=c4ccn(C)c5ccc([N+](=O)[O-])cc45)cc3)cc2)cc1`: the activation was 52.2% (active). As to `COc1ccc(OCCCC(=O)Nc2cccc(S(=O)(=O)N3CCCCCC3)c2)cc1`, the activation is -0.87%.

Turning to `COc1ccc2[nH]c(=O)c(CNc3ccc(C)c(C)c3)cc2c1`, the activation is 16.7% (active).

Consider `Cc1cc(C(=O)OCC(=O)Nc2ccccc2Cl)c(C)o1`, for which the activation was 11.9%. Consider `Cc1cccc(-c2oc3ccc(-c4ccc5c(c4)OCO5)cc3c2C#Cc2cncn2C)c1`, for which the activation was -1.22%. As to `CNc1cncc(-c2cccc(C(=O)N3CCOCC3)c2)n1`, the activation is 3.33%. Next, `CC1(C)C=C2[C@H]3CC[C@@H]4[C@@]5(C)CCC(=O)C(C)(C)[C@@H]5CC[C@@]4(C)[C@]3(C)CC[C@@]2(C(=O)O)CC1`: “inactive”. Turning to `N#Cc1c(C(F)(F)F)cc(-c2ccccc2)nc1SCC(=O)N1CCOCC1`, the activation is -0.279%. `Cc1ccsc1C(=O)N[C@@H](C)c1nnc2ccccn12`: the activation is -5.76%. Turning to `C/C(=N\NS(=O)(=O)c1cccc([N+](=O)[O-])c1)c1cc2ccccc2o1`, the activation is -2.5%. With `COc1cccc(N(C(=O)CNC(=O)c2ccco2)C(C(=O)NC2CCCCC2)c2cccnc2)c1` (stereo not given), the activation is 0.162%. As to `CN(C)/C=C/c1c(C#N)c(=O)ncn1Cc1ccccc1`, the activation result is “inactive”. On to `COc1cccc(NC(=O)COC(=O)/C=C/c2ccco2)c1`, for which the activation result was “inactive”. In the case of `CC(NC(=O)COC(=O)C1CCN(S(=O)(=O)c2ccccc2C(F)(F)F)CC1)c1ccccc1` (stereo not given), the activation was -0.574%. As for `COc1ccc(Cl)cc1NC(=O)COc1ccc2c(c1)OCO2`, the activation was -2.78%. For the compound `O=c1cc(CO)oc(C(Nc2cccc([N+](=O)[O-])c2)c2ccccn2)c1O` (stereo not given), the activation was -0.237%. Consider `COC(=O)C1=C(C)N(c2ccc(C)cc2)/C(=C/c2ccc(O)cc2)C1=O`, for which the activation is -0.588%.

As to `C=CCC(C(=O)c1ccccc1)[N+](C)(C)CC=C` (stereo not given), the activation entry was “inactive”.

As for `CCCCC(=O)Nc1ccccc1N1CCN(c2ccc(F)cc2)CC1`, the activation result was “inactive”. As for `O=C(Cc1ccc2c(c1)CCCC2)Nc1ccccc1Cl`, the activation was 159% (active). Consider `CCCC(=O)Nc1ccc2c(c1)nc1n2CCSC1`, for which the activation was -5%. Turning to `O=C(Nc1ccc2oc(-c3ccccc3F)nc2c1)c1ccco1`, the activation is 0.203%.

Regarding `COc1cccc(NS(=O)(=O)c2ccc3[nH]cc(C(=O)NCCCOC(C)C)c(=O)c3c2)c1`, the activation entry was “inactive”. Take `CCCS(=O)(=O)N1CCCC(C(=O)N2CCN(c3ccccc3)CC2)C1` (stereo not given): the activation is 33.3% (active).

As to `COC(=O)c1ccc(C2NC(=O)NC(C)=C2C(=O)N(C)C)cc1` (stereo not given), the activation is -3.1%. As to `O=C(NCc1ccc(Cl)cc1)C(=O)NCC1CCCN1S(=O)(=O)c1cccs1` (stereo not given), the activation entry was “inactive”.

On to `O=[N+]([O-])c1cnc2ccc3ccccc3c2c1`, for which the activation was 31.2% (active). Regarding `COCCNC(=O)c1ccc2c(c1)ncn2-c1ccc(C)c(Cl)c1`, the activation result was “inactive”. On to `COC(=O)c1ccc(N(CC(=O)NC2CCCC2)C(=O)CNC(=O)c2ccco2)cc1`, for which the activation is -0.813%. Next, `CCN(CC(=O)NCC(=O)Nc1cccc(C)c1C)Cc1ccccc1`: “inactive”. `Cc1cc(C)c(C#N)c(SCC(=O)NN2CC(=O)N(c3ccccc3F)CC2=O)n1`: the activation was 2.85%. In the case of `Cn1nnnc1NCc1ccc(Cl)c(Cl)c1`, the activation entry is “inactive”. For `CCc1nc2c(OCCOc3ccccc3)cccn2c1N(C=O)Cc1ccc(OC)cc1`, the activation is 4.55%. For `COc1cc(C(=O)NCC(=O)NCCSc2ccc(Br)cc2)cc(OC)c1OC`, the activation result is “inactive”. For `CN(CC(=O)Nc1ccc(OC(F)(F)F)cc1)C(=O)C1CCC1` the value was 18.8% (active). For the compound `Cn1c(C(=O)O)ccc1S(=O)(=O)N(Cc1ccccc1)Cc1ccccc1`, the activation result was “inactive”. Next, `COc1ccccc1CN1CCN(C(=O)Cc2ccccc2)CC1`: “inactive”; `Cc1cccc(C(=O)OCC(=O)NCC(C)C)c1O`: 302% (active); `CCCCNC(=O)Cn1nc(C)c(S(=O)(=O)N2CCOCC2)c1C`: “inactive”. In the case of `CC(=O)Cn1cnc2c(cnn2-c2ccccc2)c1=O`, the activation entry is “inactive”. Regarding `CC(C)(C)c1ccc(/C=C2\Oc3c(ccc(O)c3CN3CCN(CCO)CC3)C2=O)cc1`, the activation is -0.166%. Turning to `CC(NCc1cccs1)C(=O)Nc1cc(Cl)cc(Cl)c1` (stereo not given), the activation was -0.542%. For the compound `COc1ccccc1C(=O)NC(=O)COC(=O)C1CC1`, the activation is 0.621%. On to `CCn1nnc2cc(C(=O)Nc3ccc(C(=O)OC(C)C)cc3)ccc21`, for which the activation entry is “inactive”. On to `CCc1cccc2c(=O)c(C(=O)NCCCOC)c[nH]c12`, for which the activation entry is “inactive”.

With `COc1cccc(CN(C)C(=O)CC23CC4CC(CC(C4)C2)C3)c1OC`, the activation result is “inactive”. Consider `O=C(Nc1ccc2ccccc2c1)Nc1ccc2snnc2c1`, for which the activation result was “inactive”. Consider `CCC(=O)Nc1ccc(S(=O)(=O)NCC2CCCO2)cc1` (stereo not given), for which the activation was -0.618%. With `O=C(Nc1ccccc1C(=O)N1CCOCC1)c1ccc(Cl)cc1`, the activation was -0.216%.

With `CC(=O)Nc1cccc(-c2cc3nc(NCc4cccnc4)n(C)c(=O)c3s2)c1`, the activation result is “inactive”. On to `CCNC(=O)CCc1nc(-c2ccc(C(C)(C)C)cc2)no1`, for which the activation result is “inactive”.

In the case of `CC(=O)c1ccc(Cc2ncc(C(F)(F)F)cc2Cl)s1`, the activation entry is “inactive”. Regarding `COc1ccccc1NC(=O)c1cc(N2C(=O)C3C4CCC(C4)C3C2=O)ccc1Cl` (stereo not given), the activation result is “inactive”. Turning to `O=C(Cc1ccc([N+](=O)[O-])cc1)Nc1ccc(C(=O)N2CCOCC2)cc1`, the activation entry is “inactive”. Consider `COC(=O)c1c(C(=O)OC)c2n(c1C)CCS2`, for which the activation was -0.577%. With `CC(C[N+](C)(C)C)OC(N)=O` (stereo not given), the activation entry was “inactive”. `CS(=O)(=O)c1sc(C(=O)NC(=S)Nc2ccc(OC(F)(F)F)cc2)c2c1C=CCC2`: the activation was 0.546%.
